JMJD2A Tudor – JMJD2A Tudor domain (human) inhibition; Potency, µM (top dose mostly 114 µM), without a hit: at the top dose activity change, negative = inhibition, most hits filed as inhibitors; 390,000 compounds, 4.4% hits; AID 504339; O75164; AlphaScreen JMJD2A-Tudor / H3K4me3 peptide binding; further: on the % scale 0 is the no-effect control and ±100 the full control effect; nearly all actives have a fitted effect of over 50% in size
HP1b binding inh – inhibitors of HP1-beta chromodomain binding to methylated histone tails; P83916; AlphaScreen HP1-beta / biotin-H3K9me3 peptide binding; Potency, µM (series often up to 114 µM), for the others: at the highest dose activity change, negative = inhibition, actives largely listed as inhibitors; 390,000 compounds, 0.56% hits; AID 540317; further: nearly all actives have a fitted effect of over 70% in size
Target sequence (P83916 whole entry, looked up): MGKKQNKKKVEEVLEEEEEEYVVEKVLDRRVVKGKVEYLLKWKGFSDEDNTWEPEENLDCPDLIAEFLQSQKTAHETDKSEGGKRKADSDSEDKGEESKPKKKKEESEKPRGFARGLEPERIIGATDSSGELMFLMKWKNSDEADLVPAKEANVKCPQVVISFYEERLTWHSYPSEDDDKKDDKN
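Compound inhibition of the preformed complex between 50 nM HP1-beta and 50 nM biotinylated H3K9me3 peptide was read by AlphaScreen. Buffer was PBS pH 7.4 with 0.01% Tween-20. Incubations ran 30 min at room temperature, with 10 ug/mL donor/acceptor beads.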
G9a block – G9a (human) methyltransferase inhibition; 350,000 compounds, 8.8% hits; Potency, µM (series often up to 102 µM), for inactives: at the top dose activity, negative = inhibition, hits mostly inhibitors; AID 504332; G9a H3K9 monomethylation, AlphaScreen, 2 h; Q96KQ7; further: on the % scale 0 is the no-effect control and ±100 the full control effect; nearly all actives have a fitted effect of over 75% in size
Target sequence (Q96KQ7 913-1193 limits assumed): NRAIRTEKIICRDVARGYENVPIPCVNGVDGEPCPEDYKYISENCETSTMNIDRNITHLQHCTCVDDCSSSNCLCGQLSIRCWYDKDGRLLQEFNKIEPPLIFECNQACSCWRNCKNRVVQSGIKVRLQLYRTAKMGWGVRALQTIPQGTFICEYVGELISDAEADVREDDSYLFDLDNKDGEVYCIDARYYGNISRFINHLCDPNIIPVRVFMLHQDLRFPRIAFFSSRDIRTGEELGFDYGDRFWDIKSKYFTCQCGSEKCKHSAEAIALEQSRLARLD
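Step 1: enzyme (final 20 nM) with compound, 15 min RT. Step 2: substrate peptide 500 nM and SAM 20 uM, 2 h RT. Step 3: anti-H3K9me1 antibody and AlphaScreen beads, 10 min, then plate read.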
L3MBTL1 block – L3MBTL1 (human) inhibition. Q9Y468. AlphaScreen L3MBTL1–H3K9me1 peptide binding. 230,000 compounds, 0.66% hits. Potency, µM (doses to about 57.1 µM), inactives show top-dose activity, negative = inhibition, hits mostly inhibitors; further: on the % scale 0 is the no-effect control and ±100 the full control effect; nearly all actives have a fitted effect of over 60% in size
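AlphaScreen assay: L3MBTL1 (50 nM final) was preincubated 30 min at room temperature with biotinylated H3(1-15)K9me1 peptide (75 nM final), then 30 min with library compounds; streptavidin donor and nickel chelate acceptor beads (10 ug/mL final) added, 30 min dark.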
BAZ2B inh – BAZ2B (human) inhibition | Potency, µM (titrated, usually from 114 µM), without a hit: at the top dose activity change, negative = inhibition, hits mostly inhibitors | 360,000 compounds, 4.4% hits | AlphaScreen BAZ2B-H3K14Ac peptide displacement | Q9UIF8; further: on the % scale 0 is the no-effect control and ±100 the full control effect; nearly all actives have a fitted effect of over 60% in size
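BAZ2B 50 nM plus b-H3(5-23)K14Ac 50 nM, PBS pH 7.4/0.01% Tween-20, 30 min RT; compound added (max 110 uM), 30 min RT; streptavidin donor/Ni-chelate acceptor beads 10 ug/mL final, 20 min dark; AlphaScreen read.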
Sfp inh – inhibitors of Bacillus subtilis Sfp phosphopantetheinyl transferase; Q9F4F7; Biochemical Sfp PPTase activity, qHTS; Potency, µM, inactives show largest response in the series, negative = inhibition, usual class: inhibitors; 310,000 compounds, 3.5% hits; AID 1490;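 further: the enzyme is Sfp with the accession as filed and its product quenches rhodamine fluorescence; 0% = enzyme reaction without inhibitor and -100% = no enzyme wells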
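Fluorescence-quenching assay: 15 nM Sfp-PPTase preincubated 15 min at room temperature with compound, then 5 uM rhodamine-CoA and 12.5 uM BHQ-2-labelled YbbR peptide added. Fluorescence (ex 525/em 598 nm) read at start and after 30 min; difference gives rate.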
Starred values were filed as active, the others as inactive; ? = inconclusive; nt = no result shown; [ ] = remark or other dose. Most compounds without a hit are left out; they make up all but 12% or so of the library. The call rests on the fitted dose curve; in most records, active means well fitted curve in the direction sought with a large enough effect; inconclusive means small, poorly fitted or top-dose-only effect, or another doubt; inactive means no such curve, though single readings can be large; an effect the other way counts as inactive or inconclusive. Potency means the concentration at half of the fitted maximal effect.

SMILES	JMJD2A Tudor	HP1b binding inh	G9a block	L3MBTL1 block	BAZ2B inh	Sfp inh
CC1CCN(C(=O)CCNS(=O)(=O)c2ccc(Br)cc2)CC1	-1.7%	54.9%	-2.5%[12.7 µM]	2.6%	-5.1%	nt
O=C(CSc1nnc(-c2ccco2)n1Cc1ccco1)NCc1ccccc1	-12.2%	24.5%	-47.6%[59 µM]	nt	-4.7%	12.7%
CC(C)c1ccc(NC(=O)c2cnc3sc(N4CCOCC4)nn3c2=O)cc1	-12.0%	-9.8%	24.1%[59 µM]	nt	-10.2%	nt
CCc1nn(C)c(-c2n[nH]c(=S)n2N)c1Cl	35.5µM*	15.0%	?	7.7%	?	44.7µM*
c1ccc(CC2CCN(C3=Nc4cccc5cccc3c45)CC2)cc1	22.4µM*	?	?	-13.5%	50.1µM*	?
CCC1CCc2nc3sc(C(=O)Nc4ccc(F)cc4F)c(N)c3cc2C1 (stereo not given)	-4.8%	40.6%	1.5%[59 µM]	nt	-2.0%	nt
COC(=O)c1ccc2nc(C)cc(Nc3ccc(O)cc3)c2c1	-30.8%	14.9%	?	nt	-15.5%	nt
COc1cc(OC)c(OC)cc1/C=C1\CCC(C2CCCC2)C1=O (stereo not given)	?	-2.6%	?	-13.8%	25.1µM*	-13.8%
CC(=O)N1CCN(c2ccc(NCc3ccc(-c4cccc(Cl)c4)o3)cc2)CC1	39.8µM*	?	nt	?	nt	nt
Cn1c(CCC(=O)Nc2cc(S(C)(=O)=O)ccc2Cl)nc2cc(S(=O)(=O)N3CCOCC3)ccc21	-13.8%	6.1%	10µM*	3.2%	79.4µM*	nt
CCN(CC)CCCN1CC(=O)N2[C@@H](Cc3c([nH]c4ccccc34)C2(C)C)C1=O	-20.5%	19.0%	-8.8%	nt	-1.4%	0.6%
CN(C)CCCNc1cc(C(C)(C)C)nc2c(-c3ccc(Cl)cc3)cnn12	-4.5%	50.1%	4.5%	7.9%	-6.1%	31.6µM*
Cc1cccc(C)c1NC(=O)CN(C)S(=O)(=O)c1ccc2[nH]c3c(c2c1)CCCC3	?	-8.0%	14.1µM*	nt	39.8µM*	nt
COc1cccc(NC(=O)CCN2C(=O)c3ccccc3Sc3ncccc32)c1	-8.8%	58.0%	-7.1%[59 µM]	nt	-4.6%[57.1 µM]	15.9%
C/C(=N\NC(=O)c1nnn(-c2nonc2N)c1CN1CCCCC1)c1ccccc1O	?	20.8%	11.4%	nt	44.7µM*	3.3%
COc1cccc(OC)c1C(=O)Nc1cccc2c1CCCC2	-9.5%	33.4%	2.7%[0.501 µM]	0.4%[2.29 µM]	12.6%	9.5%
CCCCOc1cc(NCc2ccccc2)c2ncn(C(C)C)c2c1	39.8µM*	?	nt	?	nt	nt
CCOc1ccc(OCC)c(NS(=O)(=O)c2cc(-c3cc(C)no3)ccc2C)c1	-26.9%	22.6%	-13.6%[59 µM]	nt	-1.4%	nt
COc1ccc(NC(=O)CSc2nnc(-c3ccco3)n2N)cc1Cl	-25.7%	64.1%	27.2%	nt	-5.4%[57.1 µM]	9.7%
O=C(Cc1cccs1)NC(Cc1c[nH]c2ccccc12)C(=O)O (stereo not given)	22.4µM*	2.0%	56.2µM*	nt	-17.9%	5.7%
Cc1ccc(C2/C(=C(/O)c3ccc(Cl)cc3)C(=O)C(=O)N2CC2CCCO2)o1 (stereo not given)	-13.2%	37.2%	7.5%[59 µM]	1.9%	-13.4%	-17.2%
CC1CCCN(C(=O)c2ccc(S(=O)(=O)Nc3ccccc3Cl)cc2)C1 (stereo not given)	-12.3%	21.5%	nt	nt	-3.3%	-5.0%
O=c1[nH][nH]c2cc(=O)n(-c3ccc(Cl)cc3)nc12	?	-12.5%	39.8µM*	?	50.1µM*	5.4%
Cc1cc(OCCCCn2ccnc2)cc(C)c1Cl	?	-0.3%	8.91µM*	nt	?	-8.0%
Cc1ccc([N+](=O)[O-])c(OCCN2CCc3ccccc3C2)c1	20µM*	?	10µM*	-2.5%	50.1µM*	-27.8%
SMILES	JMJD2A Tudor	HP1b binding inh	G9a block	L3MBTL1 block	BAZ2B inh	Sfp inh
Cc1[nH]c2ccccc2c1-c1csc(N)n1	-31.9%	4.8%	79.4µM*	-10.7%	?	-6.9%
CO[C@H]1COC(=O)CCC[C@H](C)[C@@H](OC)COC(=O)C/C=C\[C@@H]1C	nt	nt	nt	nt	nt	20.5%
OCCNc1nc(Nc2cc(Cl)ccc2OC2CCCC2)nc(N2CCCC2)n1	?	0.2%	nt	nt	nt	nt
COc1ccc2c(c1)n([O-])c1c([n+]2=O)CCC1	-31.8%	41.5%	-21.0%[59 µM]	nt	?	-11.8%
CC#C[C@]1(O)CC[C@H]2[C@@H]3CCC4=CC(=O)CCC4=C3[C@H](c3ccc(N(C)C)cc3)C[C@@]21C	nt	nt	nt	nt	nt	-8.2%
CC1CCN(C(CNS(=O)(=O)c2ccccc2)c2ccccc2)CC1 (stereo not given)	-13.9%	13.5%	-16.3%[2.33 µM]	-8.9%	-0.6%	nt
O=C(NCCc1ccc(Cl)cc1)c1ccc(CS(=O)(=O)Cc2ccccc2F)o1	-10.9%	32.5%	4.8%[59 µM]	nt	-1.0%	nt
CCOCCCn1c(=S)[nH]c2cc(C(=O)NCC(OC)OC)ccc2c1=O	-17.6%	47.9%	25.1µM*	nt	?	-15.6%
COc1cc(SC#N)ccc1N=Cc1c(C)[nH]n(-c2ccc(C)c(C)c2)c1=O	-18.8%	-8.0%	10µM*	-9.6%	-2.1%	0.1%
O=C(c1ccc(Cn2cc(Cl)c([N+](=O)[O-])n2)cc1)N1CCN(Cc2ccccc2)CC1	-26.5%	16.5%	50.1µM*	-8.4%	-23.9%	8.2%
CCOc1ccc(N2C(=O)C3C(c4ccc(O)cc4)NC(CCSC)(C(=O)OC)C3C2=O)cc1 (stereo not given)	-12.5%	21.7%	nt	-2.8%	-24.0%	7.8%
Cc1cccc(-c2oc(C)c(C)[n+]2[O-])c1	44.7µM*	2.0%	?	nt	-3.9%	1.9%
CN(CC(=O)Nc1ccc(N2CCOCC2)cc1)C(=O)CSc1ccc(Br)cc1	-24.8%	-1.5%	nt	nt	-10.2%	-4.3%
O=C1OC(c2ccccc2)=C/C1=C/N1CCCCC1	?	-22.0%	?	-5.0%	50.1µM*	?
COc1cc(NC(=O)CN2CCN(c3ccccc3O)CC2)c(C)cc1[N+](=O)[O-]	-16.2%	15.2%	10µM*	-9.7%	-8.2%	-14.3%
COc1ccc(NC(=O)C2CCN(c3nc4ccccc4[nH]3)CC2)cc1OC	-17.2%	13.1%[57 µM]	6.4%[59 µM]	nt	-1.2%	nt
Cc1ccc(OCc2ccc(-c3nc(C#N)c(N4CCC(C)CC4)o3)o2)cc1	-33.8%	-21.3%	10µM*	nt	?	nt
CN1C(=O)/C(=C2/C=Cc3ccccc3N2CCCS(=O)(=O)O)SC1=S	?	?	?	nt	44.7µM*	-17.3%
CC(C)NC(=O)CSc1nc2ccccc2n1-c1ccccc1	-9.0%	57.0%	-19.0%[59 µM]	-8.4%	7.3%	18.9%
